Source: the supplement of paper PMC11732987, “Enantioselective OTUD7B fragment discovery through chemoproteomics screening and high-throughput optimisation” (Communications Chemistry, 2025)

How the values were obtained:
Test in all cases: log2 ratio of Biotin-Ahx-Ub-VS probe labelling (fragment/DMSO); higher = less target engagement (more negative = stronger competition), active = hit call of the paper (q ≤ 0.05, log2 ratio ≤ -1)
Settings in all cases: compound concentration: 200 uM; treatment time: 3 h
[1] = molecular target: USP34 (UniProt Q70CQ2)
Summary of the method: (§1)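 HEK293T lysate (495 µg per sample, in Tris/CHAPS/IGEPAL buffer with protease inhibitors) was exposed in triplicate for 3 h to fragment at 200 µM or to vehicle, then to Biotin-Ahx-Ub-VS at 0.5 µM final for 1 h. Labelled DUBs were enriched on NeutrAvidin, digested with LysC and trypsin, and analysed by diaPASEF LC-MS/MS. Spectronaut label-free quantities were normalised to the global median, and values are average log2 ratios of fragment over vehicle from an unpaired t-test. Only proteins with ≥2 unique peptides were used.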

[2] = molecular target: T1, USP36 (UniProt Q9P275)
T1 sequence (whole entry): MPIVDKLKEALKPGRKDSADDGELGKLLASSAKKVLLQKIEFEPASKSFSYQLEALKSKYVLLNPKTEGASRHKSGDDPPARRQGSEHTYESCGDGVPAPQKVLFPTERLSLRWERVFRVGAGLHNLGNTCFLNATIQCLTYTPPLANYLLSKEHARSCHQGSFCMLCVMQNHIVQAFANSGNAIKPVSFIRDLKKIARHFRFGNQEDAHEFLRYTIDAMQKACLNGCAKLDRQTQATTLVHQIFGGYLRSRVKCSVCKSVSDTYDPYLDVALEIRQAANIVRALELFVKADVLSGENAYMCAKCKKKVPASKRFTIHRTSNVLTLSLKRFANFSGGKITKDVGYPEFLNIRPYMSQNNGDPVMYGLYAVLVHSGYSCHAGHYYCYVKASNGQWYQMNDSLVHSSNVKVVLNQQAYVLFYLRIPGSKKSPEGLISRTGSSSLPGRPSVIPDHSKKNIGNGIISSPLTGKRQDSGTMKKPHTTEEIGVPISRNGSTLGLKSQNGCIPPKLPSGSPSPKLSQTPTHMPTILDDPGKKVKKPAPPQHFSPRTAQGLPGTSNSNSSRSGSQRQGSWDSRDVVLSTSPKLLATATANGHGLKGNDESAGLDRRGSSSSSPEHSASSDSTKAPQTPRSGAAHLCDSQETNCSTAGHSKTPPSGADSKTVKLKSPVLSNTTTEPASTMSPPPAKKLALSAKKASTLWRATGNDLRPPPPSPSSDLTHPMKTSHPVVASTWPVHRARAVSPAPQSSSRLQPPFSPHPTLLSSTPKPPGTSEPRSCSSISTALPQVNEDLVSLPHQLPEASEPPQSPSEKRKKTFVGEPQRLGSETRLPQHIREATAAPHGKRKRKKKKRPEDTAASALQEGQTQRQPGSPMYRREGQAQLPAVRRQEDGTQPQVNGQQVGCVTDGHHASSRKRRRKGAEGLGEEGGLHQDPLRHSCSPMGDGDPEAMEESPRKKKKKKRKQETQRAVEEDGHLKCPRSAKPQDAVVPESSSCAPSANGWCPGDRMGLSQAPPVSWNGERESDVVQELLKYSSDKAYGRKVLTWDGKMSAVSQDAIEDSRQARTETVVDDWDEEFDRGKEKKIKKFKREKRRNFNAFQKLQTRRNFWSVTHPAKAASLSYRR
Summary of the method: as §1

[3] = molecular target: T2, USP38 (UniProt Q8NB14)
T2 sequence (whole entry): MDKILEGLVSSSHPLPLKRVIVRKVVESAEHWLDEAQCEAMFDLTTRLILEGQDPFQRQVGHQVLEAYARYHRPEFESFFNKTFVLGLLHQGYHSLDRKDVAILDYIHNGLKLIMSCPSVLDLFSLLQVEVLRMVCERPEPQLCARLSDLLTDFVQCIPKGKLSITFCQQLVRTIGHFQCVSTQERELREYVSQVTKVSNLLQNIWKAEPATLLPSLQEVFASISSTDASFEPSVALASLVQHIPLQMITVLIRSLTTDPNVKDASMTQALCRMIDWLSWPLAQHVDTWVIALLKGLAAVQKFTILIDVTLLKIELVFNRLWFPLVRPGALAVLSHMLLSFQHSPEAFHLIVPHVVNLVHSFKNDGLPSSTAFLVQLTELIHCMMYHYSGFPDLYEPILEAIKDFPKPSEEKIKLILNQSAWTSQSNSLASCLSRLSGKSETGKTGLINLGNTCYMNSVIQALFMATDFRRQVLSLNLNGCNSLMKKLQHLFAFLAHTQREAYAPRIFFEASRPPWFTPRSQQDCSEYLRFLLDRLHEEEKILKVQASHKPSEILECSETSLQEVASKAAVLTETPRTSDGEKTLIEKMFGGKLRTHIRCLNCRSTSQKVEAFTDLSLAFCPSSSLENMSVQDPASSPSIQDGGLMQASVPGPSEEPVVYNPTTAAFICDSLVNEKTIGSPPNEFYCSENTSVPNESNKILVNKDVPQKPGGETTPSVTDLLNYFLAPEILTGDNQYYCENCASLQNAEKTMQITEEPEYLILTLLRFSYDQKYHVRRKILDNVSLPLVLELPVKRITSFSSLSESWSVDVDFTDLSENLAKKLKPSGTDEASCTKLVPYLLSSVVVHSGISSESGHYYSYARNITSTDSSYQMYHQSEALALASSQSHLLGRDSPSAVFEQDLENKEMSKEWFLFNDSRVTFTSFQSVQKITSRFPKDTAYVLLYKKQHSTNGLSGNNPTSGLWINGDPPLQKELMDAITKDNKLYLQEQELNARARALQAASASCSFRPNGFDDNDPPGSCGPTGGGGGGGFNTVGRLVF
Summary of the method: as §1

[4] = molecular target: T3, USP39 (UniProt Q53GS9)
T3 sequence (whole entry): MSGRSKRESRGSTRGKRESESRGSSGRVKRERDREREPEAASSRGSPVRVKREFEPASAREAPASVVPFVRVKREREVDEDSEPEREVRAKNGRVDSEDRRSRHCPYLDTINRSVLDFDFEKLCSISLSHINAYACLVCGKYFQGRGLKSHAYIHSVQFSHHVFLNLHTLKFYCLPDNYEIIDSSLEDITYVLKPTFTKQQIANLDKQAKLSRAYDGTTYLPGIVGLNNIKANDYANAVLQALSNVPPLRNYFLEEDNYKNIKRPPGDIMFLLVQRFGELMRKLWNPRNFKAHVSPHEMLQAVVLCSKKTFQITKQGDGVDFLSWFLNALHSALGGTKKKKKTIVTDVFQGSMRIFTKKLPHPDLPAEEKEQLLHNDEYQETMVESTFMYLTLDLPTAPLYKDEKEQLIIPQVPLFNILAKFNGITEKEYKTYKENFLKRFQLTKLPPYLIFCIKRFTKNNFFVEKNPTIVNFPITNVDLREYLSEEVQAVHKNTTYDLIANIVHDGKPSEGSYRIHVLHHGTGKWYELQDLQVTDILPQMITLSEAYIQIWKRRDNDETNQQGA
Summary of the method: as §1

[5] = molecular target: T4, USP4 (UniProt Q13107)
T4 sequence (whole entry): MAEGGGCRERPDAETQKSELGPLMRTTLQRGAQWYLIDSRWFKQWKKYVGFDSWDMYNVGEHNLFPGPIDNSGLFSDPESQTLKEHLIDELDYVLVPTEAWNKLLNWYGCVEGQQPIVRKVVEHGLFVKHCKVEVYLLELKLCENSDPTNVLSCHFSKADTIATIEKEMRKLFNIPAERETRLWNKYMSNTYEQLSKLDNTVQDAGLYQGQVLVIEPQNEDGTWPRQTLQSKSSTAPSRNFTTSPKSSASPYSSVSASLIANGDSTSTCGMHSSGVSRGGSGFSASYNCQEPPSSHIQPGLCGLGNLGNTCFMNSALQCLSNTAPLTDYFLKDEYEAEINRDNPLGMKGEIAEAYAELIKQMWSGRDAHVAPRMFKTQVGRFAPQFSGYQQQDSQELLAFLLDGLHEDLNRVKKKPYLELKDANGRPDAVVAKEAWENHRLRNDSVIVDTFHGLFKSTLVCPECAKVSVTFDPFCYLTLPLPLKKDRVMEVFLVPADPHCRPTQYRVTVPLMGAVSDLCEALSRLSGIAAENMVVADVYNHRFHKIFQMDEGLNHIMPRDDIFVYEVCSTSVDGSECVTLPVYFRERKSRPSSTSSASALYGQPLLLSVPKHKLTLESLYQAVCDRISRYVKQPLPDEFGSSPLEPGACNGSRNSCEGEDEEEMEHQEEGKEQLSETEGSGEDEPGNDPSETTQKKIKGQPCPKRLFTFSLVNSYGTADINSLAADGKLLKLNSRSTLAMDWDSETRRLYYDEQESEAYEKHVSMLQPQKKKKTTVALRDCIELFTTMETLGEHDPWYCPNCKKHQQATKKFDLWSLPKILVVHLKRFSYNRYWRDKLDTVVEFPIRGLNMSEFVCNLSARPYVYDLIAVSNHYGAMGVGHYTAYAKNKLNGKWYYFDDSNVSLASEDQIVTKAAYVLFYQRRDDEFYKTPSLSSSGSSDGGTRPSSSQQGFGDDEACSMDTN
Summary of the method: as §1

Measured: log2 ratio of Biotin-Ahx-Ub-VS probe labelling

USP34, sequence (Q70CQ2 whole entry, the tested form may be a part): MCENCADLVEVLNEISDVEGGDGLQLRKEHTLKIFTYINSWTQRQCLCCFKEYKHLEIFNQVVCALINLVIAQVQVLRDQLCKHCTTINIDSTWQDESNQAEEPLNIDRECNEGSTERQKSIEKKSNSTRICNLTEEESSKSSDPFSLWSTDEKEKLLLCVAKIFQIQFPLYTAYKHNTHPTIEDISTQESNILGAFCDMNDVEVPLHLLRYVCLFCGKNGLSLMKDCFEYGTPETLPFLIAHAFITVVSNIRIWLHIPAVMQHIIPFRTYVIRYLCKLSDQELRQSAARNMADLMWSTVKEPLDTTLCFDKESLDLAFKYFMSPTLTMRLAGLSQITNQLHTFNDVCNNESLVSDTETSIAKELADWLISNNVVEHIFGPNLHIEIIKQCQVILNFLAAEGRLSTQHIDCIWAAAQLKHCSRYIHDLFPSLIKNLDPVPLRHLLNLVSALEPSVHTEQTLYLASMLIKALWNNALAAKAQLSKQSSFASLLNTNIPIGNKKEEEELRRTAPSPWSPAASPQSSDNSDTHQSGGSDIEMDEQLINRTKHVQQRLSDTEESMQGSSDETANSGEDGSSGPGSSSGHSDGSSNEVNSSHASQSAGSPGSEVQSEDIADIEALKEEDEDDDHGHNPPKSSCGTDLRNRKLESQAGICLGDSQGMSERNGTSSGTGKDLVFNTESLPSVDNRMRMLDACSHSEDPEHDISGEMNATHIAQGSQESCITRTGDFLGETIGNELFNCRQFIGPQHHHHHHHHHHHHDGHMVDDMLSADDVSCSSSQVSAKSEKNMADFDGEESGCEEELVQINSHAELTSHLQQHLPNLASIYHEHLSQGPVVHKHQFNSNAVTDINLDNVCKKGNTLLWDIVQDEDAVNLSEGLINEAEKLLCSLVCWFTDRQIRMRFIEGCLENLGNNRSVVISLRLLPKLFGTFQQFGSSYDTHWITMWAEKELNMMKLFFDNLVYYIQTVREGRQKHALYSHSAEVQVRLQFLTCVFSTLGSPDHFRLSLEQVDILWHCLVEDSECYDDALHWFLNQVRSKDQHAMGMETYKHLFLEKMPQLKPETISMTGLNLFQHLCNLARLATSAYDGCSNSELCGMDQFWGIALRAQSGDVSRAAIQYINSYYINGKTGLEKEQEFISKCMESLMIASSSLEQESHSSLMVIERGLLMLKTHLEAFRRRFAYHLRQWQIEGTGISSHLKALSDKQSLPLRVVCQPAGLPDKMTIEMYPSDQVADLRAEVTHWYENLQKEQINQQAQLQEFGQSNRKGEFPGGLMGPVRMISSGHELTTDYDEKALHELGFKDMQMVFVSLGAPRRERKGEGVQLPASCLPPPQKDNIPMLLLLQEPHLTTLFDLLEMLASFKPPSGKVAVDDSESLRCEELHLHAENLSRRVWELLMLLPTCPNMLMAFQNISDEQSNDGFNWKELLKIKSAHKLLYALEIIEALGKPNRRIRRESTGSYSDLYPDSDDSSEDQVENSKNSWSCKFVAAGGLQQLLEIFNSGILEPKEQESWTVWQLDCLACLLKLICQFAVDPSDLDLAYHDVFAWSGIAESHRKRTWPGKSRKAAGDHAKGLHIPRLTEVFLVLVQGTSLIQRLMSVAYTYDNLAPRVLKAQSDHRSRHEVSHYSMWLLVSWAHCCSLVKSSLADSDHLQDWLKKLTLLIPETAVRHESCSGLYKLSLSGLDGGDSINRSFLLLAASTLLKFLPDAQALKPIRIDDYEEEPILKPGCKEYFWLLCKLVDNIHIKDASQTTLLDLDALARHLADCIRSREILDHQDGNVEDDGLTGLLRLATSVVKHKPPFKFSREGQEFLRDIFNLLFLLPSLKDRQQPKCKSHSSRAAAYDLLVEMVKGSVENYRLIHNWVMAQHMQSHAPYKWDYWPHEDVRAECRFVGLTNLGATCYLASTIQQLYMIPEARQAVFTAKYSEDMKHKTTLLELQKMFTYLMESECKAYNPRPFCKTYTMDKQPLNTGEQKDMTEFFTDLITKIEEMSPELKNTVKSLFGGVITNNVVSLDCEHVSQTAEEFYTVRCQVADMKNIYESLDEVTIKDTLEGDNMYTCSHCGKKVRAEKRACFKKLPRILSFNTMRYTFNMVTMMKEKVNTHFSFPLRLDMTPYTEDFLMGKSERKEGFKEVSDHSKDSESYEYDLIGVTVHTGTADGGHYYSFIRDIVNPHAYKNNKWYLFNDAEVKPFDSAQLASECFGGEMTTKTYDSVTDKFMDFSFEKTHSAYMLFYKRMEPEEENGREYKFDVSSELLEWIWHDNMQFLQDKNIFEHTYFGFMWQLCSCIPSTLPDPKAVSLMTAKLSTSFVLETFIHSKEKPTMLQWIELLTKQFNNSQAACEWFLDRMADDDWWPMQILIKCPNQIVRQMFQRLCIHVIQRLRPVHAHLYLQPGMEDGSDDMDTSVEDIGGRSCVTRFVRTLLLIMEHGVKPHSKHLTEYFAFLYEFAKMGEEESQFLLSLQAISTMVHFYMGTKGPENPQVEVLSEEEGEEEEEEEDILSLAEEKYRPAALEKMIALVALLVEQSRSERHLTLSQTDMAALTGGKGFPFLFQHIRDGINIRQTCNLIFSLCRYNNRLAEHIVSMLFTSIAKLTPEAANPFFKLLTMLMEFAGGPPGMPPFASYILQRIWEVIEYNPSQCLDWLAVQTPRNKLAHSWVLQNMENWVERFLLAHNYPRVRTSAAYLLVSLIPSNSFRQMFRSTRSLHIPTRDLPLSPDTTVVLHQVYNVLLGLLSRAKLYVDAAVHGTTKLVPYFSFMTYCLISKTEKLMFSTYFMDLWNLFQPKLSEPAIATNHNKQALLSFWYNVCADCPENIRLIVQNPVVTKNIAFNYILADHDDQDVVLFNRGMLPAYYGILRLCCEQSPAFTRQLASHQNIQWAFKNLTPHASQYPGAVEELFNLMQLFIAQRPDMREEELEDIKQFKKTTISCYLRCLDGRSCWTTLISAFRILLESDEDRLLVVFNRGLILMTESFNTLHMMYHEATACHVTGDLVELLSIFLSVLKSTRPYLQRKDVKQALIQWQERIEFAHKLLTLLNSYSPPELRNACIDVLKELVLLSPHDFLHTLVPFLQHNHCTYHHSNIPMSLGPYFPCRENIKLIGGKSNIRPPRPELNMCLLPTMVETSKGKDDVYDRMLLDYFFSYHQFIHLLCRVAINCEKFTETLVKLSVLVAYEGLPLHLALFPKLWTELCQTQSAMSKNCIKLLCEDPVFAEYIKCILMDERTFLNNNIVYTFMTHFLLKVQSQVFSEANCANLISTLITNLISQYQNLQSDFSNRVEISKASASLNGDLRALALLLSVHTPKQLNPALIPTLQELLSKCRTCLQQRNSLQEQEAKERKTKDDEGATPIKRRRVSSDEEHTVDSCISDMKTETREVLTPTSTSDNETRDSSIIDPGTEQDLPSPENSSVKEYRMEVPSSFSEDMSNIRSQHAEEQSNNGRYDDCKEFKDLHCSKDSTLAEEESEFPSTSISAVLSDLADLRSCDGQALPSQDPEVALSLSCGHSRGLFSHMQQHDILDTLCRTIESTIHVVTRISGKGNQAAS

O=C(CCl)N1CCOC2(CCC2)C1
inactive: [1] 0.118 | [2] 0.102 | [3] 0.253 | [4] 0.11 | [5] -0.266
